We go through 16 molecules from PubChem BioAssay (NCATS).

Values joined by “and” are separate entries in the source; they are usually repeats but may differ in a detail not shown here. Equal entries are not always repeated. Results filed as inconclusive are left out. Values without a mark were called inactive. Active and inactive are the calls of the source. Calls follow the shape of the full dose curve.

Sequence of Bile acid receptor (Homo sapiens) (Q96RI1 whole entry, looked up): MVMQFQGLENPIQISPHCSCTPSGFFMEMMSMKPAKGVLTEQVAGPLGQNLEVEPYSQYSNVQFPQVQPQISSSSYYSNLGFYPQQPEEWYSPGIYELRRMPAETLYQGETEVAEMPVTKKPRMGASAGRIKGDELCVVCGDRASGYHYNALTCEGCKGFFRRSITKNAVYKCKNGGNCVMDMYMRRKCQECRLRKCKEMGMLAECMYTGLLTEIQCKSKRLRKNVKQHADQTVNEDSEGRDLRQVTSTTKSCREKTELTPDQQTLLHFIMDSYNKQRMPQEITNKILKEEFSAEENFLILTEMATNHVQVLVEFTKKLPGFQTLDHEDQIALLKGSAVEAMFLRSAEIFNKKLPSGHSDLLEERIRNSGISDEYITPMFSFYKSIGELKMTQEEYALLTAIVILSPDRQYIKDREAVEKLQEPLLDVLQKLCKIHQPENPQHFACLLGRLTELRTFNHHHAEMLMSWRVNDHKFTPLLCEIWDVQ

One test has as its target Bile acid receptor (Homo sapiens) (UniProt Q96RI1). Put plainly: qHTS assay for small molecule antagonists of farnesoid X receptor signaling (AID 588526). Also: potency is read from the fitted curve at half-maximal effect. Conditions: HEK293T FXR-UAS-bla, beta-lactamase ratio, antagonist mode; series mostly up to 76.7 µM. In outline:
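Beta-lactamase reporter antagonist mode: HEK293T FXR-UAS-bla cells, titrated compound, CDCA stimulation, 16 h 37 C, CCF4 dye 2 h RT. Data normalized to CDCA 50 uM and DMSO; Hill-fit IC50.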
(qHTS replaces the single test concentration by a dilution series.)
Consider `CC(C)(C)CC(C)(C)c1ccc(O)cc1`, for which the Potency result was “inactive”.

Take `Cc1cc(SCc2sc(-c3ccc(C(F)(F)F)c(F)c3)nc2C)ccc1OCC(=O)O`: the Potency result is “inactive”.

In the case of `N[C@@H](Cc1ccc(N(CCCl)CCCl)cc1)C(=O)O`, the Potency was 39.8 µM (active).

The next test has the same target. The experiment in a line: qHTS assay for small molecule agonists of farnesoid X receptor signaling (AID 588527).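 Also: 0% = vehicle basal and 100% = reference agonist.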 The note with it: HEK293T FXR-UAS-bla, beta-lactamase ratio, 16 h; active compounds read high. In outline:
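Agonist-mode beta-lactamase reporter in GeneBLAzer FXR-UAS-bla HEK293T cells, titration up to 92 uM, 16 h exposure at 37 C, CCF4 fluorescence. Response scaled to DMSO (0%) and 100 uM chenodeoxycholic acid (100%), then Hill-fitted for EC50 and efficacy.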
On to `CC(C)(C)CC(C)(C)c1ccc(O)cc1`, for which the activation is 3.19%.

For `Cc1cn([C@H]2C[C@H](N=[N+]=[N-])[C@@H](CO)O2)c(=O)[nH]c1=O`, the activation was -3.84%.

For `C[C@H]1O[C@@H](O[C@H]2[C@@H](O)C[C@H](O[C@H]3[C@@H](O)C[C@H](O[C@H]4CC[C@@]5(C)[C@H](CC[C@@H]6[C@@H]5CC[C@]5(C)[C@@H](C7=CC(=O)OC7)CC[C@]65O)C4)O[C@@H]3C)O[C@@H]2C)C[C@H](O)[C@@H]1O`, the activation was -2.75%.

On to `C#C[C@]1(O)CC[C@H]2[C@@H]3CCC4=Cc5oncc5C[C@]4(C)[C@H]3CC[C@@]21C`, for which the activation is -1.05%.

Consider `CN(C)/N=N/c1nc[nH]c1C(N)=O`, for which the activation is -3.3%.

For `Cc1ccc(C)c(OCCCC(C)(C)C(=O)O)c1`, the activation was -2.62% and -0.135%.

On to `CCc1nc(N)nc(N)c1-c1ccc(Cl)cc1`, for which the activation is -5.01% and -3.58%.

Regarding `COC1=CC(=O)C[C@@H](C)[C@]12Oc1c(Cl)c(OC)cc(OC)c1C2=O`, the activation was 0.423%.

`Cc1ccnc2c1NC(=O)c1cccnc1N2C1CC1`: the activation is 5.2%.

For `O=c1oc2ccccc2c(O)c1C(CC(O)c1ccc(-c2ccc(Br)cc2)cc1)c1ccccc1` (centres undefined), the activation was -8.03%.

Regarding `CC[C@H](C)C(=O)O[C@H]1C[C@@H](C)C=C2C=C[C@H](C)[C@H](CC[C@@H]3C[C@@H](O)CC(=O)O3)[C@H]21`, the activation was -3.65%.

Take `CCCN(CCC)S(=O)(=O)c1ccc(C(=O)O)cc1`: the activation is -0.735% and 0.243%.

Turning to `Cc1cc(SCc2sc(-c3ccc(C(F)(F)F)c(F)c3)nc2C)ccc1OCC(=O)O`, the activation was -2.28%.

Turning to `CCCCOCCOCCOCc1cc2c(cc1CCC)OCO2`, the activation was 1.08% and -5.21%.

Turning to `N[C@@H](Cc1ccc(N(CCCl)CCCl)cc1)C(=O)O`, the activation was 0.124%.

As for `Nc1ccc(O)c(C(=O)O)c1`, the activation is -5.01% and -0.178%.
